High-throughput results (PubChem BioAssay)
In the library only some 7.4% were active in any assay of this set; here they are far more common.
SMN2 splice enh – enhancers of SMN2 splice variant expression. hit rate 2.8% among 210,000. Potency, µM (top dose mostly 46.1 µM), without a hit: top-dose activity change, positive = activation, usual class: activators. HEK293 SMN2-luciferase splicing reporter, luminescence, 30-36 h; also: % of control where 0% means no effect; nearly all actives have a fitted effect of over 55% in size
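qHTS luciferase splicing reporter: luminescence rises when SMN2 exon 7 is included in transfected HEK293 cells. Compound exposure lasted 30-36 h at 37C, with 4.5 mM final sodium butyrate as control, followed by a ONE-Glo read.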
Rab9 prom act – activators of Rab9 promoter; hit rate 2.8% among 320,000; Potency, µM (highest dose often 9.22 µM), for the others: at the highest dose activation, negative = inhibition, actives largely listed as activators; AID 485297; Huh7 Rab9 promoter-luciferase reporter, luminescence, 24 h; also: % of control where 0% means no effect; nearly all actives have a fitted effect of over 60% in size
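Huh7 cells stably carrying Rab9 promoter–luciferase reporter, plated 1500 cells/well, compound added after 2 h and incubated 24 h at 37 °C; luciferase luminescence then read after 10 min with detection reagent.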
p53 reactivation – re-activators of mutant p53; hit rate 0.063% among 320,000; AID 504706; Potency, µM (highest dose often 92.2 µM), inactives show at the highest dose activity change, positive = activation, usual class: activators; H1299 p53-A138V BP100-luciferase reporter, luminescence, 24 h; also: % of control where 0% means no effect; nearly all actives have a fitted effect of over 45% in size
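H1299 (p53-null), stable ts p53-A138V + BP100-Luc; 1000 cells/well, Opti-MEM/10% FBS; cpd 4 pt, 1:5; 24 h, 37 deg C, 5% CO2; detection reagent 10 min RT; luminescence.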
FLuc modulator – inhibits or activates purified firefly luciferase, miR-21 counter-screen. P08659. purified FLuc, Km substrates, luminescence inhibition. Potency, µM (titrated, usually from 57.5 µM), for the others: at the highest dose activity change, negative = inhibition, most hits filed as inhibitors. hit rate 6.9% among 360,000;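 also: plate controls were vehicle for no effect and reference inhibitor for full effect; nearly all actives have a fitted effect of over 55% in size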
Target sequence (P08659 whole entry, looked up): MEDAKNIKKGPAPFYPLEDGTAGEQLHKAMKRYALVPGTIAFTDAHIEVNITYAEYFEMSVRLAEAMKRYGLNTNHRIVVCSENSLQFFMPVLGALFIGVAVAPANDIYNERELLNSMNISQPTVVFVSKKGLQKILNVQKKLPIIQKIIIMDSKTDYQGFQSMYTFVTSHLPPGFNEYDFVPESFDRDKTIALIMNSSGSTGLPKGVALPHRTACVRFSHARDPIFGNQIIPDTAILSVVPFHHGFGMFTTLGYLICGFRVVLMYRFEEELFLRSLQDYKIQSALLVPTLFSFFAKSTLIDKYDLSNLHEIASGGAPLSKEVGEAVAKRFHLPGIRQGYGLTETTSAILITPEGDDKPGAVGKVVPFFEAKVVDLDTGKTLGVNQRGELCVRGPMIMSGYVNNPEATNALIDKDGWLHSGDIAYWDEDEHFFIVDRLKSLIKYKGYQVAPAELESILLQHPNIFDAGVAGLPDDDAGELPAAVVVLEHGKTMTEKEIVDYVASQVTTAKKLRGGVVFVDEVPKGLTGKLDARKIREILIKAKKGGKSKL
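Purified P. pyralis luciferase, 10 nM final, with Km-level 10 uM D-luciferin and 10 uM ATP in 50 mM Tris acetate pH 7.5, 10 mM Mg acetate, 0.01% Tween-20, 0.05% BSA; 6-point qHTS titration about 60 µM downward; luminescence read.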
NPC1 promoter act – activators of NPC1 promoter; Huh7 NPC1 promoter luciferase reporter, 24 h; Potency, µM (doses to about 9.22 µM), for inactives: top-dose activation, actives largely listed as activators; hit rate 2.4% among 320,000; AID 485313; also: % of control where 0% means no effect; nearly all actives have a fitted effect of over 60% in size
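Huh7 reporter cells (NPC1 promoter driving luciferase) are dosed with compound for 24 h at 37 °C, 5% CO2; luciferase detection reagent is then added and luminescence measured after 10 min at ambient temperature.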
ELG1 genotox – genotoxicity induction in ELG1-luciferase HEK293T cells; HEK293T ELG1-luciferase reporter, luminescence, 16 h; Potency, µM (top dose mostly 46 µM), for the others: top-dose activity change, positive = activation, hits mostly activators; hit rate 1.3% among 330,000; AID 504466; also: % of control where 0% means no effect; nearly all actives have a fitted effect of over 60% in size
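Luminescence read-out: rising ELG1-luciferase signal, reflecting elevated ELG1 protein under genetic stress, flags genotoxic compounds. Cells were treated for 16 hr at 37 °C before ONE-Glo detection.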
Active calls of the source: *; ? = inconclusive; . = no result given; ! = a repeat was not active; [ ] = dose if it differs, or a comment. Calls follow the shape of the dose curve; as a rule, active = well fitted curve in the direction sought with a large enough effect; inconclusive = small, poorly fitted or top-dose-only effect, or another doubt; inactive = no such curve, though single readings can be large; an effect the other way counts as inactive or inconclusive. Potency is read from the fitted curve at half-maximal effect.

SMILES	SMN2 splice enh	Rab9 prom act	p53 reactivation	FLuc modulator	NPC1 promoter act	ELG1 genotox
CC(=O)Nc1cccc(NC(=O)c2oc3ccccc3c2C)c1	11.2µM*	3.55µM*	13.3%	6.01µM*	3.16µM*	?
CCOc1ccc(-c2cn3c(n2)sc2cc(C(=O)NCCCN4CCCCC4)ccc23)cc1	.	.	.	-4.6%	.	.
O=C(Nc1ccn(Cc2ccccc2)n1)c1ccc2c(c1)OCO2	?	2.82µM*	9.2%	5.36µM*	?	18.9%
Cc1cc(NC(=O)c2ccc3c(c2)OCO3)ccc1NC(=O)c1ccco1	17.1%	12.3%	-0.5%	21.3µM*	11.5%	2.7%
O=C(Nc1ccc2c(c1)Cc1ccccc1-2)c1ccco1	11.2µM*	0.398µM*	8.8%	2.13µM*	0.794µM*	3.26µM*
COCCNC(=O)COc1ccc(OCCNC[C@H](O)COc2ccccc2)cc1	-3.7%	.	.	.	.	.
Cc1ccc(N2CCN(c3nc4c(S(=O)(=O)c5ccc(C)c(C)c5)nnn4c4ccccc34)CC2)c(C)c1	.	.	.	-2.2%	.	.
COc1cc(/C=C(\C#N)C(=O)N2CCOCC2)ccc1OCc1ccccc1	?	0.0%	?	-1.7%	-1.2%	?
CCOC(=S)SCC(=O)O	-19.8%[9.22 µM]	.	.	.	.	.
Cc1cc(C)c(C#N)c(SCC(=O)Nc2ccccc2C(N)=O)n1	12.6µM*	1.26µM*	-3.5%	12µM*	2µM*	?
Oc1cccc(/C=N/c2c(-c3ccco3)nc3ccccn23)c1	24.4%	?	?	6.01µM*	?	?
COc1cc(OC)c(C2CC(=O)N3CN(c4ccc(C)cc4)CSC3=C2C#N)cc1OC (centres undefined)	6.7%	25.4%	?	15.1µM*	?	2.8%
CCOc1cc(C(=O)Nc2ccc(S(=O)(=O)Nc3onc(C)c3C)cc2)cc(OCC)c1OCC	.	.	1.2%	.	.	-3.6%
O=C(CSc1nc(-c2ccc(F)cc2)[nH]c1-c1ccccc1)NCC1CCCO1 (centres undefined)	-6.4%	.	.	-9.2%	.	.
CC(=O)Nc1ccc(S(=O)(=O)Oc2cccc(/C=C3\SC(N)=NC3=O)c2)cc1	5.6%	3.8%	11.7%	0.9%	0.4%	29.0%
COCCn1c(C)cc(C(=O)COC(=O)CCS(=O)(=O)c2ccc(C)cc2)c1C	.	0.6%	4.9%	?	0.9%	19.2%
O=C(c1cc2c(=O)oc3ccccc3c2s1)N1CCOCC1	10.4%	22.0%	?	16.9µM*	18.1%	1.0%
O=C(Nc1ccccc1)N1CCC2(CC1)CCN(C(=O)c1csnn1)CC2	-8.4%	.	.	.	.	.
COc1ccc(C(=O)NCCNc2ccccc2[N+](=O)[O-])cc1	11.2µM*	0.631µM*	12.2%	4.78µM*	1.58µM*	11.6µM*
CCc1ccc(NC(=S)N2CCCC2)cc1	.	?	?	21.3µM*	?	18.3µM*
O=C(Nc1ccc(F)c(Cl)c1)c1nsc(Cl)c1Cl	.	2.82µM*	11.2%	2.39µM*	2.24µM*	20.6µM*
Cc1ccc(NC(=O)CSc2nnc(CN3CCOCC3)n2C)cc1C	-42.9%	-3.9%	-2.4%	-3.1%	-1.5%	-0.6%
O=C(O)[C@@H]1CCCN1Cc1cc2ccccc2c2ccccc12	-10.7%[9.22 µM]	.	.	.	.	.
COc1ncccc1-c1nnn(-c2ccc(Cl)c(Cl)c2)n1	.	3.16µM*	?	4.78µM*	2.82µM*	?
C=CCSC1=NC(=O)/C(=C/c2cccs2)S1	19.9%	-5.3%	13.5%	19µM*	-8.1%	?
SMILES	SMN2 splice enh	Rab9 prom act	p53 reactivation	FLuc modulator	NPC1 promoter act	ELG1 genotox
COc1cccc(/C=N/Nc2ccccc2C(=O)O)c1O	.	0.398µM*	?	1.35µM*	0.562µM*	4.11µM*
O=C1OC(c2ccc(F)cc2)=N/C1=C\C=C/c1ccccc1	.	-3.1%	-1.2%	?	-2.0%	-1.1%
COc1ccc(CCNc2ncnc3c2cnn3-c2cccc(Cl)c2)cc1	.	.	.	-3.1%	.	.
CCC1(c2ccc(F)cc2)NC(=O)N(CC(=O)N2CCN(C(=O)c3ccco3)CC2)C1=O (centres undefined)	.	.	-5.4%	.	.	1.2%
COc1cc(C(=S)N2CCCC2)ccc1OCc1ccc(C)cc1	.	?	.	?	?	20.6µM*
Cc1cnc(C(=O)Nc2ccc(C)c(S(=O)(=O)N(C)C)c2)cn1	20.3%	1.2%	6.0%	-16.0%	11.5%	-0.7%
COC(=O)c1cccc(C(=O)Nc2cnc3ccccc3c2)n1	-4.6%	?	?	23.9µM*	3.98µM*	9.8%
COc1cccc(/C=C2/C(=O)NN(c3ccc(Br)cc3)C2=O)c1O	.	-2.2%	?	1.9µM*	-3.4%	2.3%
COc1ccc(-n2nc(C(=O)NCC(=O)N3CCN(c4ccccn4)CC3)c3ccccc3c2=O)cc1Cl	?	?	-2.0%	3.01µM*	22.0%	-13.5%
C/C(=N\Nc1nc2ccccc2s1)c1ccc2c(c1)OCO2	17.8µM*	?	?	9.53µM*	27.0%	?
CCN(CC)c1ccc(/C=N/NC(=O)c2ccc3c(c2)OCCO3)cc1	.	-0.1%	.	7.57µM*	15.4%	3.7%
O=C(Nc1ccc(Br)cc1)c1ccccc1Br	.	3.16µM*	.	10.7µM*	1.41µM*	?
COCc1nnc(NC(=O)c2cccc(NC(=O)C(C)C)c2)s1	.	4.5%	9.8%	-14.2%	15.2%	10.4%
COc1ccccc1CN1CCCC2(CCN(C(=O)c3ccco3)CC2)C1	-13.5%	.	.	.	.	.
COc1ccc(C2=CC(=O)C=CC2=O)cc1	.	-2.7%	-14.2%	8.49µM*	-2.5%	-0.3%
Cc1ccc(C(=O)Nc2ccc(C(=O)N/N=C/c3ccccn3)cc2)cc1	.	?	-2.4%	15.1µM*	27.3%	-29.0%
O=[N+]([O-])c1ccccc1S(=O)(=O)Nc1ccc(-c2ccc(N3CCCC3)nn2)cc1	.	26.2%	3.8%	-28.2%	-2.2%	20.2%
CCC(=O)Nc1ccc(NC(=O)CSc2nnnn2C(C)C)cc1	-10.2%	0.4%	-6.2%	4.5%	1.3%	-2.6%
O=c1oc2ccccc2cc1NCc1ccccc1O	5.2%	16.9%	?	15.1µM*	1.0%	?
COc1ccccc1/C=C1\SC(=S)N(CCC(=O)Nc2ccc(C(=O)O)c(O)c2)C1=O	.	4.6%	13.4%	6.01µM*	-1.2%	4.2%
Fc1ccccc1N=C1NN=C(c2ccccc2)CS1	12.6µM*	?	6.2%	13.5µM*	2.51µM*	?
O=C(COc1ccccc1)Nc1nnc(S(=O)(=O)Nc2ccccc2)s1	.	-0.5%	.	1.51µM*!	-7.5%	4.2%
COc1ccc(C(=O)NNC(=O)c2cc3cc(OC)ccc3oc2=O)cc1	.	-2.5%	2.0%	0.6%	1.0%	1.6%
N/C(=N/OC(=O)c1ccccc1Cl)c1ncc([N+](=O)[O-])s1	.	1.4%	-2.0%	4.26µM*	?	?
O=C(CN1C(=O)NC2(CCOc3ccccc32)C1=O)N1CCCCC1 (centres undefined)	.	.	5.2%	.	.	0.7%
CC(=O)Nc1ccc2nc(NC(=O)c3ccc([N+](=O)[O-])o3)sc2c1	.	15.8%	?	21.3µM*	12.1%	-12.8%
